Screening data: PubChem BioAssay, National Center for Advancing Translational Sciences (NCATS)
Pf growth 48h – Primary qHTS for delayed death inhibitors of the malarial parasite plastid, 48 hour incubation; P. falciparum luciferase growth in erythrocytes, 48 h; Potency, µM (top dose mostly 28.7 µM), actives largely listed as inhibitors; 5.9% of 310,000 active; active = well fitted inhibition curve with a large enough effect; inconclusive = small, poorly fitted or top-dose-only effect, or another doubt; inactive = no such curve, though single readings can be large or run the other way
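Firefly luciferase activity from engineered P. falciparum reports growth; inhibitors lower the luminescent signal. Cultures contained 2% hematocrit erythrocytes at 0.1% final parasitemia.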
Shiga inhibitor – A qHTS for Small Molecule Inhibitors of Shiga Toxin; AID 2315, 2010; inhibition, % at 38.7 µM; Vero cells, Shiga toxin protein synthesis inhibition reporter; 9.2% of 290,000 active; in the data active = inhibition mostly above about 28%, no sharp cut-off; inactive = mostly below about 43%
NS1 function inh – qHTS Assay for Inhibitors of Influenza NS1 Protein Function; Potency, µM (doses to about 46.1 µM); 0.4% of 270,000 active; AID 2326, 2010; also: actives are rising curves; nearly all actives have a fitted effect of over 50% in size
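A cell-based growth assay was used: compounds that relieve NS1-induced slow growth of budding yeast raise OD600. Assay medium was yeast nitrogen base with ammonium sulphate and -URA supplement, pH 6.0, with 2% galactose.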
SARS PLP yeast – qHTS of Yeast-based Assay for SARS-CoV PLP; S. cerevisiae expressing SARS-CoV PLpro, growth rescue; Potency, µM (series often up to 32.9 µM), usual class: activators; 0.19% of 330,000 active; AID 485353, 2010; also: nearly all actives have a fitted effect of over 55% in size
Pf growth 96h – Primary qHTS for delayed death inhibitors of the malarial parasite plastid, 96 hour incubation | P. falciparum luciferase reporter growth, 96 h | Potency, µM (doses to about 28.7 µM), usual class: inhibitors | 6.9% of 320,000 active | AID 504834, 2011; active = well fitted inhibition curve with a large enough effect; inconclusive = small, poorly fitted or top-dose-only effect, or another doubt; inactive = no such curve, though single readings can be large or run the other way
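Two-generation exposure (96 h) targets delayed-death phenotype. Reporter parasites carrying integrated firefly luciferase, in red cells at 2% hematocrit and 0.05% parasitemia final, kept at 37 C, 5% CO2; luminescence loss indicates inhibition.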
CHX counter – Cycloheximide Counterscreen for Small Molecule Inhibitors of Shiga Toxin; max response, %; 12% of 300,000 active; cell reporter, cycloheximide protein synthesis inhibition counterscreen; AID 2314, 2010; in the data active = max response mostly above about 13%, no sharp cut-off; inactive = mostly below about 14%; also: read at 38.3 µM for the half of the compounds with a filed dose
Hits are given with their value; [ ] = remark or other dose. An excerpt weighted towards active compounds, which were near 21% of everything screened. Unless noted, calls follow the shape of the full dose curve.

How did Cc1ccc(CSc2n[nH]c(N)n2)cc1 do in these assays?
Pf growth 48h: inactive; Shiga inhibitor: inactive; NS1 function inh: inactive; SARS PLP yeast: inactive; Pf growth 96h: inactive; CHX counter: 22

What do the screens show for `COc1cccc(CC(=O)Nc2cc(S(=O)(=O)N3CCOCC3)ccc2OC)c1`?
Pf growth 48h: inactive; SARS PLP yeast: inactive; Pf growth 96h: inconclusive

Results for O=C(c1ccc(C(=O)N2CCOCC2)s1)N1CCOCC1 ?
Shiga inhibitor: inactive; NS1 function inh: inactive; SARS PLP yeast: inactive; Pf growth 96h: inactive; CHX counter: inactive

How did COc1ccc(S(=O)(=O)N2CCCCC2)cc1NC(=O)CCOc1cc(C)ccc1C do in these assays?
Pf growth 48h: inconclusive; SARS PLP yeast: inactive; Pf growth 96h: 12µM

How did CCOC(=O)c1sc2nc(SCC(=O)N(CC)CC)n(CCCN3CCCC3=O)c(=O)c2c1C do in these assays?
Pf growth 48h: 2.1µM; Shiga inhibitor: inactive; SARS PLP yeast: inactive; Pf growth 96h: inactive; CHX counter: inactive

How did Oc1[nH]c2ccccc2c1N=Nc1cccc(Cl)c1 do in these assays?
Pf growth 48h: inactive; Shiga inhibitor: 34; NS1 function inh: inactive; SARS PLP yeast: inactive; Pf growth 96h: inconclusive; CHX counter: 28

What do the screens show for `CC(=O)Nc1nc2ccccc2n1Cc1ccccc1`?
Pf growth 48h: inconclusive; Shiga inhibitor: inactive; NS1 function inh: inactive; SARS PLP yeast: inactive; Pf growth 96h: 12µM; CHX counter: inactive

What do the screens show for `COc1ccc(Cl)cc1C(=O)Nc1ccc(S(=O)(=O)N2CCCC2)cc1`?
Pf growth 48h: inactive; Shiga inhibitor: inactive; NS1 function inh: inactive; SARS PLP yeast: inactive; CHX counter: inactive

What do the screens show for `CSc1ccccc1OCc1cc(C(=O)NCCC2=CCCCC2)no1`?
Pf growth 48h: inactive; Shiga inhibitor: 28; NS1 function inh: inactive; SARS PLP yeast: inactive; Pf growth 96h: inactive; CHX counter: inactive

What do the screens show for `Cc1ccc2nc(NC(=O)CSc3[nH]c(=O)ncc3C)sc2c1`?
Shiga inhibitor: inactive; CHX counter: 27

What do the screens show for `CCn1c(SCC(=O)Nc2ncc(C(F)(F)F)cc2Cl)nnc1-c1cccc(C)c1`?
Pf growth 48h: inactive; Shiga inhibitor: inactive; NS1 function inh: inactive; SARS PLP yeast: inactive; Pf growth 96h: inactive; CHX counter: inactive

What do the screens show for `CC(=O)c1cccc(OCC(=O)N(Cc2ccco2)c2c(N)n(Cc3ccccc3)c(=O)[nH]c2=O)c1`?
Pf growth 48h: inconclusive; SARS PLP yeast: inactive; Pf growth 96h: inactive

How did Cc1cc(C(=O)Nc2ccc3c(c2)OCO3)cs1 do in these assays?
Pf growth 48h: inactive; Shiga inhibitor: 58.0; NS1 function inh: inactive; SARS PLP yeast: inactive; Pf growth 96h: inactive; CHX counter: 38.7

Results for Cc1ccc(NC(=O)COC(=O)c2ccc3c(c2)NC(=O)C2CCCN32)cc1 (centres undefined) ?
Pf growth 48h: 10µM; Shiga inhibitor: inactive; NS1 function inh: inactive; SARS PLP yeast: inactive; Pf growth 96h: inactive; CHX counter: inactive

What do the screens show for `CC(=O)Nc1ccc(S(=O)(=O)NC2(C(F)(F)F)C(=O)Nc3c2c(=O)[nH]c(=O)n3Cc2cccnc2)cc1` (centres undefined)?
Pf growth 48h: inactive; Shiga inhibitor: inactive; NS1 function inh: inactive; SARS PLP yeast: inactive; Pf growth 96h: inactive; CHX counter: inactive

Results for O=C(Nc1nc2ccc([N+](=O)[O-])cc2s1)c1ccco1 ?
Pf growth 48h: inactive; Shiga inhibitor: inactive; SARS PLP yeast: inactive; Pf growth 96h: inactive; CHX counter: 27.4

What do the screens show for `COc1ccc2nc(NC(=O)CSC3=NCCS3)sc2c1`?
Pf growth 48h: inactive; Shiga inhibitor: inactive; NS1 function inh: inactive; SARS PLP yeast: inactive; Pf growth 96h: inactive; CHX counter: 32

Results for c1cc(CNCCc2ccc3c(c2)OCO3)ccn1 ?
Pf growth 48h: inactive; NS1 function inh: inactive; SARS PLP yeast: inactive; Pf growth 96h: 12µM; CHX counter: inactive

How did CCc1nc(NCc2ccccn2)c2oc3ccccc3c2n1 do in these assays?
Pf growth 48h: inactive; Shiga inhibitor: inactive; NS1 function inh: inactive; SARS PLP yeast: inactive; Pf growth 96h: inconclusive; CHX counter: inactive

Results for CS(=O)(=O)N(CC(=O)N1CCCCCC1)Cc1ccc(Cl)cc1 ?
Pf growth 48h: inactive; Shiga inhibitor: inactive; NS1 function inh: inactive; SARS PLP yeast: inactive; CHX counter: inactive

Results for CN(C)Cc1ccccc1Sc1ccc(O)cc1O ?
Pf growth 48h: inactive; Shiga inhibitor: inactive; NS1 function inh: inactive; SARS PLP yeast: inactive; Pf growth 96h: inactive; CHX counter: inactive

What do the screens show for `COc1ccc(/C=N/NC(=O)c2ccc3nc[nH]c3c2)cc1`?
Pf growth 48h: inactive; Shiga inhibitor: inactive; NS1 function inh: inactive; SARS PLP yeast: inactive; Pf growth 96h: inactive; CHX counter: inactive

Results for CS(=O)(=O)N(CC(=O)N1CCOCC1)Cc1ccc(Cl)cc1 ?
Pf growth 48h: inactive; Shiga inhibitor: inactive; NS1 function inh: inactive; SARS PLP yeast: inactive; Pf growth 96h: 7.4µM; CHX counter: inactive

What do the screens show for `Cc1ccc(S(=O)(=O)NCc2nc(-c3ccccc3)no2)cc1`?
Pf growth 48h: inactive; Shiga inhibitor: inactive; NS1 function inh: inactive; SARS PLP yeast: inactive; Pf growth 96h: inactive; CHX counter: inactive

Results for CC(=O)O[C@]1(C(C)=O)CC[C@H]2[C@@H]3C=C(Cl)C4=CC(=O)CC[C@]4(C)[C@H]3CC[C@@]21C ?
Pf growth 48h: 12µM; Shiga inhibitor: inactive; NS1 function inh: inactive; SARS PLP yeast: inactive; Pf growth 96h: inconclusive; CHX counter: inactive

What do the screens show for `Cc1ccc(C(=O)Nc2ccccc2C(=O)N2CCOCC2)cc1[N+](=O)[O-]`?
Pf growth 48h: inactive; Shiga inhibitor: inactive; NS1 function inh: inactive; SARS PLP yeast: inactive; Pf growth 96h: inactive; CHX counter: inactive

What do the screens show for `CCOC(=O)c1c(-c2ccccc2)oc2ccc(OCC)cc12`?
Pf growth 48h: inactive; Shiga inhibitor: inactive; NS1 function inh: inactive; SARS PLP yeast: inactive; Pf growth 96h: inactive; CHX counter: inactive

Results for CCCCN(CCCC)CC(O)CN(c1cc([N+](=O)[O-])ccc1OC)S(=O)(=O)c1ccccc1 (centres undefined) ?
Pf growth 48h: 13µM; Shiga inhibitor: inactive; NS1 function inh: inactive; SARS PLP yeast: inactive; Pf growth 96h: inconclusive; CHX counter: inactive

What do the screens show for `CC1(C(=O)NCC2CC2)C=CC2(CCCCC2)N1C(=O)c1ccccc1` (centres undefined)?
Pf growth 48h: inactive; Shiga inhibitor: 49; NS1 function inh: inactive; SARS PLP yeast: inactive; Pf growth 96h: inconclusive; CHX counter: 66

How did CC(=O)Nc1ccc(Nc2nc(C)nc3c2oc2ccccc23)cc1 do in these assays?
Pf growth 48h: inconclusive; Shiga inhibitor: inactive; NS1 function inh: inactive; SARS PLP yeast: inactive; Pf growth 96h: inactive; CHX counter: inactive

Results for c1ccc(-c2nc(CSc3nnc(-c4cccs4)o3)cs2)cc1 ?
Pf growth 48h: inactive; Shiga inhibitor: inactive; NS1 function inh: inactive; SARS PLP yeast: inactive; Pf growth 96h: inconclusive; CHX counter: inactive
